DT40 TDP1 no CPT – qHTS for Inhibitors of human tyrosyl-DNA phosphodiesterase 1 (TDP1): qHTS in cells in absence of CPT; DT40 Tdp1-/- hTDP1 cells, no CPT, ATP luminescence, 48 h; Potency, µM (series often up to 46.2 µM), for the others: at the highest dose activity change, negative = growth inhibition, actives largely listed as inhibitors; hit rate 15% among 420,000; AID 686978, 2013; note: potency is the fitted concentration of half-maximal effect; nearly all actives have a fitted effect of over 55% in size
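Camptothecin absent (DMSO only). Human TDP1-complemented DT40 knockout cells, 400 cells/well, 37 °C for minimum 48 hr; ATP measured via CellTiter-Glo, 30 min dark incubation, luminescence.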
HT1080NT lethal – kills 2HG-producing HT-1080-NT fibrosarcoma cells | hit rate 1.6% among 360,000 | HT-1080-NT fibrosarcoma viability, CellTiter-Glo ATP luminescence, 48 h | Potency, µM (series often up to 46.1 µM), for inactives: top-dose activity, negative = less viability, most hits filed as cytotoxic;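 note: NT is the 2HG producing partner of a matched IDH1 knockdown line; potency is the fitted concentration of half-maximal effect; 0% = DMSO-treated cells and -100% = media-only wells without cells; nearly all actives have a fitted effect of over 55% in size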
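HT-1080-NT; 750 cells/well; 5% FBS RPMI; 48 h compound, 37 degrees C; CellTiter-Glo luminescence; curve fitting and curve-class assignment.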
IL1B secr inh – inhibitors of inflammasome signaling (IL-1 beta secretion); THP-1 LPS/ATP IL-1B secretion, AlphaLISA, 16 h; stronger effect = lower value; activity change, % at 57.5 µM; hit rate 4.7% among 360,000; in the data active = activity change below about -50%; inconclusive = mostly about -30% to -49%
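THP-1 cells pretreated 1 hr with compounds (up to 57.5 uM final), then stimulated with LPS (250 ng/mL final) plus ATP (1.25 mM final); secreted IL-1B measured by AlphaLISA after 16 hr, decreased signal indicating inhibition.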
DT40 TDP1 CPT – growth inhibition of DT40 Tdp1-/-;hTDP1 cells with camptothecin (screen for TDP1 inhibitors). chicken DT40 Tdp1-/-;hTDP1 cells + 20 nM CPT, ATP luminescence, 48 h. Potency, µM (top dose mostly 46.2 µM), for the others: at the highest dose activity change, negative = growth inhibition, actives largely listed as inhibitors. hit rate 12% among 420,000. AID 686979; note: potency is the fitted concentration of half-maximal effect; nearly all actives have a fitted effect of over 55% in size
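Cell growth measured by CellTiter-Glo luminescence after a minimum 48 h, 37 C compound exposure with 20 nM CPT in Tdp1-knockout DT40 cells stably expressing hTDP1, seeded 400/well; qHTS titration format.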
HT1080 IDH1KD tx – kills HT-1080 cells with IDH1 knockdown; HT-1080 IDH1 knockdown viability, ATP luminescence, 48 h; Potency, µM (highest dose often 46.1 µM), without a hit: top-dose activity, negative = toxicity, hits mostly cytotoxic; hit rate 2% among 360,000;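 note: potency is the fitted concentration of half-maximal effect; 0% = DMSO wells and -100% = cell-free medium wells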
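CellTiter-Glo luminescence after 48 h compound exposure at 37 degrees C of IDH1-knockdown HT-1080 cells in 5% FBS RPMI. %Activity scaled between DMSO wells and cell-free media wells, with curves fitted and assigned curve classes.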
An asterisk follows results filed as active. In the library only some 19% were active in any assay of this set; here they are far more common. Unless noted, calls come from the whole dose curve; as a rule, active = well fitted curve in the direction sought with a large enough effect; inconclusive = small, poorly fitted or top-dose-only effect, or another doubt; inactive = no such curve, though single readings can be large; an effect the other way counts as inactive or inconclusive. Unless noted, % is set by controls: 0 for no effect and ±100 for the full control effect.

O=C(NCCc1ccccc1)c1cnc2sc(N3CCCCCC3)nn2c1=O was read as DT40 TDP1 no CPT 13µM* and DT40 TDP1 CPT inconclusive.
For Cc1ccc(C(C#N)c2ccc(C(=O)c3ccc(F)cc3)cc2)cc1 (configuration not stated) the results were DT40 TDP1 no CPT 8.2µM*, HT1080NT lethal -22%, IL1B secr inh inconclusive, DT40 TDP1 CPT 23µM* and HT1080 IDH1KD tx inconclusive.
`CCN(CC)S(=O)(=O)c1ccc(S(=O)(=O)N2CCN(C(=O)c3ccco3)CC2)cc1` gave DT40 TDP1 no CPT -4%, HT1080NT lethal 5%, IL1B secr inh -18, DT40 TDP1 CPT -15% and HT1080 IDH1KD tx 18%.
c1cncc(CSc2ccc(-c3cccs3)nn2)c1 was read as DT40 TDP1 no CPT inconclusive, HT1080NT lethal -26%, IL1B secr inh -60*, DT40 TDP1 CPT -29% and HT1080 IDH1KD tx inconclusive.
Screening Cc1ccc(C)c(S(=O)(=O)N2CCCC2CNC(=O)C(=O)NC2CC2)c1 (configuration not stated) returned DT40 TDP1 no CPT -27%, HT1080NT lethal 0%, IL1B secr inh 1, DT40 TDP1 CPT 17% and HT1080 IDH1KD tx 13%.
Cc1ccc(N2C(S)=C(C#N)C(=O)NC2c2cccs2)cc1 (configuration not stated) was read as DT40 TDP1 no CPT 13µM*, HT1080NT lethal -8%, IL1B secr inh -10, DT40 TDP1 CPT 15µM* and HT1080 IDH1KD tx -6%.
Screening Cc1cccc(Cn2c(=O)n(-c3ccc(CC(=O)NCc4ccco4)cc3)c(=O)c3sccc32)c1 returned DT40 TDP1 no CPT 15µM*, HT1080NT lethal inconclusive, IL1B secr inh -13, DT40 TDP1 CPT 26µM* and HT1080 IDH1KD tx inconclusive.
`COCCCNC(=O)C[C@@H]1C[C@@]2(C(=O)OC)CC(C)(C)CC=C2N(Cc2ccco2)C1=O` gave DT40 TDP1 no CPT 0%, HT1080NT lethal 19%, IL1B secr inh 0, DT40 TDP1 CPT -7% and HT1080 IDH1KD tx 0%.
O=C(C1CCCCC1)N1CCCC(c2nc(-c3ccc(F)cc3)no2)C1 (configuration not stated) was read as DT40 TDP1 no CPT inconclusive, HT1080NT lethal -6%, IL1B secr inh -23, DT40 TDP1 CPT -29% and HT1080 IDH1KD tx -26%.
`Cc1ccc(C(=O)C=Cc2cccc(C)c2)cc1` gave DT40 TDP1 no CPT 18µM*, HT1080NT lethal inconclusive, IL1B secr inh -24, DT40 TDP1 CPT inconclusive and HT1080 IDH1KD tx inconclusive.
`Cc1ccc2nc(C)c(C(=O)N/N=C/c3ccc(C(=O)O)cc3)cc2c1` gave DT40 TDP1 no CPT -1%, HT1080NT lethal 30%, IL1B secr inh 21, DT40 TDP1 CPT -1% and HT1080 IDH1KD tx 13%.
For Cc1csc2nc(-c3cccc(NC(=O)c4cccc(F)c4)c3)cn12 the results were DT40 TDP1 no CPT 18µM* and DT40 TDP1 CPT 18µM*.
`COc1ccc(C(CNC(=O)c2ccc(S(=O)(=O)Nc3ccc(F)cc3)cc2)N(C)C)cc1` (configuration not stated) gave DT40 TDP1 no CPT 23µM*, HT1080NT lethal inconclusive, IL1B secr inh 23, DT40 TDP1 CPT 16µM* and HT1080 IDH1KD tx inconclusive.
`Cc1ccc(N)c2c1OCCC2=O` gave DT40 TDP1 no CPT -22%, HT1080NT lethal -4%, IL1B secr inh 66, DT40 TDP1 CPT -5% and HT1080 IDH1KD tx -5%.
CC1CCCN(Cc2nc3c(c(=O)n(C)c(=O)n3C)n2Cc2ccc(Cl)cc2)C1 (configuration not stated) was read as DT40 TDP1 no CPT -15% and DT40 TDP1 CPT -10%.
For COc1ccc(OC)c(N(CC(=O)Nc2ccc3c(c2)OCO3)S(=O)(=O)c2ccccc2)c1 the results were DT40 TDP1 no CPT inconclusive, HT1080NT lethal -10%, IL1B secr inh -17, DT40 TDP1 CPT 26µM* and HT1080 IDH1KD tx -13%.
`CCCCNc1c(-c2cccnc2)nc2nc(C)cc(C)n12` gave DT40 TDP1 no CPT 12µM*, HT1080NT lethal 18%, IL1B secr inh 0, DT40 TDP1 CPT inconclusive and HT1080 IDH1KD tx 11%.
O=C(COc1ccccc1)Nc1cccc(-c2nc3cc4ccccc4cc3[nH]2)c1 was read as DT40 TDP1 no CPT 21µM*, HT1080NT lethal inconclusive, IL1B secr inh -85*, DT40 TDP1 CPT 15µM* and HT1080 IDH1KD tx inconclusive.
`CN(Cc1ccco1)C(=O)[C@H](Cc1ccccc1)NC(=O)CC[C@H]1O[C@@H](n2ccc(=O)[nH]c2=O)[C@H](O)[C@@H]1O` gave DT40 TDP1 no CPT 11%, HT1080NT lethal 19%, IL1B secr inh -4, DT40 TDP1 CPT -2% and HT1080 IDH1KD tx 10%.
For Fc1ccc(N2CCN(Cc3ccccn3)CC2)cc1 the results were DT40 TDP1 no CPT 12%, HT1080NT lethal inconclusive, IL1B secr inh -14, DT40 TDP1 CPT -1% and HT1080 IDH1KD tx 11%.
For CCOC(=O)C1CCN(C(=O)c2ccccc2)c2scc(-c3ccccc3)c2C1=O (configuration not stated) the results were DT40 TDP1 no CPT inconclusive, HT1080NT lethal -1%, IL1B secr inh -15, DT40 TDP1 CPT inconclusive and HT1080 IDH1KD tx -24%.
CC1Cc2ccccc2N1C(=O)Cn1cnc2ccccc21 (configuration not stated) was read as DT40 TDP1 no CPT inconclusive, HT1080NT lethal -1%, IL1B secr inh 9, DT40 TDP1 CPT inconclusive and HT1080 IDH1KD tx -12%.
For Nn1c(SCC(=O)Nc2ccc(OC(F)F)cc2)nnc(Cc2ccccc2)c1=O the results were DT40 TDP1 no CPT inconclusive, HT1080NT lethal -13%, IL1B secr inh inconclusive, DT40 TDP1 CPT 7% and HT1080 IDH1KD tx -18%.
Screening O=C(O)c1cc2c(s1)-c1ccccc1CC2 returned DT40 TDP1 no CPT -16%, HT1080NT lethal -5%, IL1B secr inh -4, DT40 TDP1 CPT -17% and HT1080 IDH1KD tx -4%.
N#C/C(=C\Nc1ccc2cn[nH]c2c1)c1nc(-c2ccc(Cl)cc2)cs1 was read as DT40 TDP1 no CPT 23µM*, HT1080NT lethal 18µM*, IL1B secr inh 48, DT40 TDP1 CPT inconclusive and HT1080 IDH1KD tx 15µM*.

Screens: PubChem BioAssay, National Center for Advancing Translational Sciences (NCATS)
